Test results taken from the supplement of paper PMC12340641.
Structures can show the parent of a compound that is named as a salt.

Tests used:
[1] = molecular target: IKZF1 (dCK*-IKZF1 fusion in HEK293FT) (UniProt Q13422); assay: inhibition of IKZF1 HTRF signal (DMSO = 0%, pomalidomide 10 uM = 100%); higher = lower IKZF1 protein level; conditions: compound concentration: 5 uM, overnight (~20 h)
How it was run: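 For percent inhibition of IKZF1 signal, each plate was normalised to vehicle and to a reference degrader. Cells were HEK293FT stably expressing an IKZF1 fusion, plated at 2000/well in 384-well format and treated overnight at 37 °C with 5 μM compound, one well each. Lysates were probed overnight with a commercial HTRF total-IKZF1 antibody kit, with the 665/620 nm ratio background-subtracted and vehicle and degrader fixed at 0% and 100%.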

HEK293FT dCK*-only = assay: relative growth in counter assay (no AraC = 100%, AraC + DMSO = 0%); higher = more growth rescue independent of IKZF1; conditions: compound concentration: 5 uM; AraC concentration: 0.3 uM; overnight pretreatment + 4 days AraC
How it was run: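 HEK293FT cells carrying only an engineered kinase construct were plated at 300 per well (384-well) and given 5 μM compound 2 h later. Following overnight at 37 °C, a nucleoside suicide substrate (0.3 μM) plus medium was added for 4 days. Hoechst 33342-stained nuclei were imaged and counted on day 5, with 100% assigned to wells without suicide substrate and 0% to substrate plus vehicle on each plate.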

HEK293FT dCK*-IKZF1 = assay: relative growth recovery (pomalidomide 10 uM = 100%, DMSO = 0%); higher = more growth rescue (IKZF1 fusion degradation); conditions: compound concentration: 5 uM; AraC concentration: 0.3 uM; overnight pretreatment + 4 days AraC
How it was run: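 Means of duplicates from different days are given for growth recovery, normalised per plate against a reference degrader and vehicle. The reference degrader set the 100% level and vehicle the 0% level. HEK293FT cells stably expressing a deoxycytidine kinase–IKZF1 fusion (300/well, 384-well) received 5 μM compound 2 h after seeding and, after overnight at 37 °C, 0.3 μM of a nucleoside suicide substrate plus medium for 4 days. Nuclei stained with Hoechst 33342 were then counted by whole-well imaging on day 5.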

IKZF1 (dCK*-IKZF1 fusion in HEK293FT), sequence (Q13422 whole entry, looked up, the tested form may be a part): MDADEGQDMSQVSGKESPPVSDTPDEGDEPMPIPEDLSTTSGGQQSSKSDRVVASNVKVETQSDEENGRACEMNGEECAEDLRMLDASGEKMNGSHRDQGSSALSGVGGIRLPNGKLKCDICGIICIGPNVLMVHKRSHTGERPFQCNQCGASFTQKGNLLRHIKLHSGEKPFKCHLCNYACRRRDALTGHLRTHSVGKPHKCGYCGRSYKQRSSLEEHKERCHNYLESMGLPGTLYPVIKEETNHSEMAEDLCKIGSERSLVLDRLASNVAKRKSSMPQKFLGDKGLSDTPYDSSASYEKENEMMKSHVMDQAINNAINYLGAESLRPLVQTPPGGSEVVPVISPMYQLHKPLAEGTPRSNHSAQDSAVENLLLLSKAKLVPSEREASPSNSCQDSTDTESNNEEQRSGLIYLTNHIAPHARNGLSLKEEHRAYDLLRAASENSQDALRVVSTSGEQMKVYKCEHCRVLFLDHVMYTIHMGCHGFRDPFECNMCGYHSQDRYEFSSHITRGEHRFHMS

Structure (SMILES)	inhibition of IKZF1 HTRF signal [1] [%]	relative growth in counter assay (HEK293FT dCK*-only) [%]	relative growth recovery (HEK293FT dCK*-IKZF1) [%]
CCCCCCCCCCC(CO)CCCCCCCC (stereo not drawn) [2-Octyldodecan-1-ol]	-45	-4.55	-2.31
O=C1OC2(c3ccc(O)cc3Oc3cc(O)ccc32)c2ccccc21	28.2	-3.82	-3.9
COc1ccc(Cl)cc1C(=O)NCCc1ccc(S(=O)(=O)NC(=O)NC2CCCCC2)cc1	-51.9	-0.06	3.14
O=C(/C=C/c1ccc(O)c(O)c1)OCCc1ccccc1 [caffeic-acid-phenethyl-ester]	-31.4	-29	-7.03
C=C1CCC2[C@](C)(CO)[C@H](O)CC[C@@]2(C)[C@@H]1C/C=C1/C(=O)OC[C@H]1O (stereo partly drawn) [Andrographolide]	0.47	-20.8	-5.34
CC(C)[C@H]1c2ccc(F)cc2CC[C@@]1(CCN(C)CCCc1nc2ccccc2[nH]1)OC(=O)C1CC1	-25.9	-31.9	-9.29
Nc1cc(N2CCCCC2)nc(N)[n+]1[O-]	-27.1	-5.79	-0.55
Fc1ccc(C(c2ccc(F)cc2)N2CCN(C/C=C/c3ccccc3)CC2)cc1 [flunarizine]	-47	1.76	-0.165
O=C(Nc1ccc(F)cc1)N1CCc2ccccc2C1c1ccc(C(F)(F)F)cc1 (stereo not drawn)	-25.5	4.9	-0.27
CN1CCN(CCCN2c3ccccc3Sc3ccc(C(F)(F)F)cc32)CC1 [Trifluoperazine  HCl]	-1.13	28.7	3.73
COc1cccc2c1C(=O)c1c(O)c3c(c(O)c1C2=O)C[C@@](O)(C(=O)CO)C[C@@H]3O[C@H]1C[C@H](N)[C@H](O[C@@H]2CCCCO2)[C@H](C)O1 [Pirarubicin]	37.3	-33.8	-13.1
